# Results from PubChem BioAssay.
# Active and inactive are the calls of the source.
# Experiments:
# Albumin (Bos taurus) = Albumin (Bos taurus) (UniProt P02769); assay: bovine serum albumin binders on microarray, profiling panel, artefact control for SMM control protein annotation, biochemical, small-molecule microarray, Alexa647 label, 635/667 nm fluorescence (AID 1118); conditions: BSA-A647 binding, fluorescence 635 nm, higher = more signal;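 also: score merges 667 nm emission intensity and signal-to-noise per printed compound spot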
# [1] = small-molecule microarray binders of probe aXIP, primary screen, biochemical, NeuroSMM set, 635/667 nm fluorescence (AID 1119); conditions: higher = more signal, called active from +8 up or from −8 down;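 also: probe is the protein aXip251-270 applied at 1 µg/mL to compound-printed slides; binding of probe to printed compounds measured as 667 nm fluorescence plus signal to noise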
# [2] = small-molecule binders of probe aNOTCH3, primary screen, biochemical, small-molecule microarray, 635/667 nm fluorescence (AID 1120); conditions: higher = more signal;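 also: probe is a biotin-tagged antibody raised against NOTCH3 rather than NOTCH3 protein; score merges spot fluorescence near 667 nm with spot signal to noise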
# [3] = small-molecule binders of probe aNOTCH2, primary screen, biochemical, small-molecule microarray, 635/667 nm fluorescence (AID 1121); conditions: higher = more signal;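 also: score merges feature fluorescence read at 667 nm with its signal to noise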
# [4] = target: Carbonic anhydrase 2 (Homo sapiens) (UniProt P00918); assay: CAII small-molecule binders, profiling panel, biochemical, small-molecule microarray, Alexa647-labelled CAII (AID 1122); conditions: CAII-A647 binding fluorescence, higher = more signal
# [5] = COS7 lysate on small-molecule microarray, probe aHis, 635 nm (AID 1123); conditions: COS7 cell lysate, fluorescence, higher = more signal;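 also: z-score combines 667nm fluorescence intensity with signal-to-noise per printed compound spot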
# [6] = compound binding in COS7 lysate, probe aLAP1, primary screen, cell lysate, small-molecule microarray (AID 1124); conditions: probe aLAP1, fluorescence, higher = more signal;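 also: lysate comes from COS7 cells expressing LAP1 and is applied at 0.3 µg/mL; score merges spot fluorescence near 667 nm with signal-to-noise over triplicate slides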
# Sam68 (KHDRBS1) = assay: Sam68 small-molecule binders, primary screen, biochemical, small-molecule microarray, 635 nm fluorescence (AID 1125); conditions: small-molecule microarray binding, higher = more signal;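 also: score merges 667 nm channel intensity with signal to noise over triplicate slides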
# [7] = test system: Chordin-like protein 2 (CHRDL2); assay: CHRDL2 small-molecule binders, primary screen, biochemical, small-molecule microarray, 635 nm fluorescence (AID 1126); conditions: small-molecule microarray binding, fluorescence 635 nm; higher = more signal;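 also: printed compound slides probed with Chrdl2 protein at 4 µg/mL for 1 h at 4 C; score merges 667 nm emission intensity with signal to noise over three replicate slides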
# [8] = target: Concanavalin-A (Canavalia ensiformis) (UniProt P02866); assay: ConA small-molecule binders, primary screen, artefact control for SMM control protein annotation, biochemical, small-molecule microarray, Alexa647 label, 635 nm (AID 1127); conditions: ConA-A647 binding fluorescence, higher = more signal;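 also: z combines 667 nm emission intensity with signal-to-noise across three replicate slides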
# [9] = anti-His antibody binders, primary screen, artefact control for SMM control protein annotation, biochemical, small-molecule microarray, 635 nm fluorescence (AID 1128); conditions: anti-His Alexa647 antibody binding, higher = more signal;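 also: score merges feature fluorescence with signal-to-noise for each printed compound spot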
# [10] = test system: Human papillomavirus type 1a E7 protein (residues 1-88); assay: HPV1a E7 small-molecule binders, primary screen, biochemical, small-molecule microarray, residues 1-88, 635 nm (AID 1129); conditions: small-molecule microarray binding, fluorescence 635 nm; higher = more signal
# [11] = target: Focal adhesion kinase 1 (Homo sapiens) (UniProt Q05397); assay: small-molecule microarray binders of FAK, primary screen, biochemical, 635/667 nm fluorescence, BSA, DTT (AID 1130); conditions: PTK2 binding, 635 nm fluorescence, higher = more signal;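 also: composite of spot emission at 667 nm and signal to noise over triplicate slides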
# [12] = test system: Fibrinogen (Alexa647-labelled); assay: fibrinogen binders on compound microarrays, profiling panel, artefact control for SMM control-protein annotation, biochemical, small-molecule microarray, 635/667 nm fluorescence (AID 1131); conditions: fibrinogen-A647 binding fluorescence, higher = more signal;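 also: z-score merges 667 nm fluorescence with per-spot signal-to-noise over triplicate slides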
# [13] = target: Follistatin (Homo sapiens) (UniProt P19883); assay: follistatin binders on small-molecule microarrays, primary screen, biochemical, small-molecule microarray, 635/667 nm fluorescence (AID 1132); conditions: FST binding, 635 nm fluorescence, higher = more signal
# [14] = target: Fibroblast growth factor 2 (Homo sapiens) (UniProt P09038); assay: FGF2 binders on small-molecule microarrays, primary screen, biochemical, small-molecule microarray, 635/667 nm fluorescence (AID 1133); conditions: small-molecule microarray binding, FGF2, fluorescence 635/667; higher = more signal
# [15] = mitochondrial membrane potential change in A549 cells, profiling panel, cell-based, JC-1 fluorescence, basal, 24 h, 100 nL (AID 1138); conditions: higher = more signal;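 also: A549 lung adenocarcinoma cells under basal conditions with no added stimulus; test concentration not given here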
# Lefty1 = Lefty1 binders on small-molecule microarrays, primary screen, biochemical, small-molecule microarray, 635/667 nm fluorescence (AID 1139); conditions: small-molecule microarray binding, fluorescence 635/667; higher = more signal
# [16] = test system: wheat germ agglutinin (Triticum aestivum), Alexa647-labelled; assay: wheat germ agglutinin binders on compound microarrays, profiling panel, artefact control for SMM control-protein annotation, biochemical, small-molecule microarray, 635/667 nm fluorescence (AID 1140); conditions: WGA-A647 binding, 635 nm fluorescence, higher = more signal;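 also: score merges 667 nm feature emission with signal to noise over triplicate slides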
# [17] = target: Luciferin 4-monooxygenase (Photinus pyralis) (UniProt P08659); assay: firefly luciferase enzyme inhibitors, primary screen, biochemical, luminescence, purified enzyme, 2006 set (AID 1141); conditions: SteadyGlo luminescence, 30 min, higher = more signal, called active from +8 up or from −8 down;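 also: cell-free assay with purified firefly luciferase at 100 ng per well in PBS; test concentration not given here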
# Chain of Luciferin 4-monooxygenase (Photinus pyralis) (P08659 whole entry, looked up): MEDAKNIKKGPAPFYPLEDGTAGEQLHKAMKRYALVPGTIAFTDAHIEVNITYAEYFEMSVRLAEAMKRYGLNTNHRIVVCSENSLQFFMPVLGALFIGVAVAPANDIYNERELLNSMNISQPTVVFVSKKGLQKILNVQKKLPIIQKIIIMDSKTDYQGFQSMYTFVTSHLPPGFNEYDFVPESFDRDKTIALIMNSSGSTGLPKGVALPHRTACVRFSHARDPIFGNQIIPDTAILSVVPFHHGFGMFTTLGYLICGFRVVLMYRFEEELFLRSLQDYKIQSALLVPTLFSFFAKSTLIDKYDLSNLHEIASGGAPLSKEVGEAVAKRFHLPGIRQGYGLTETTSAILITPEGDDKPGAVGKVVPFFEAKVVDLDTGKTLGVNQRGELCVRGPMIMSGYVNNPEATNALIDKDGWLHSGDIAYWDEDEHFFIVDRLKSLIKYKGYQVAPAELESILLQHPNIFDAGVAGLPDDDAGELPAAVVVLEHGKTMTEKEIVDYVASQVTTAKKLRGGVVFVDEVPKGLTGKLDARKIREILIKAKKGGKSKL
# Chain of Focal adhesion kinase 1 (Homo sapiens) (Q05397 whole entry, looked up): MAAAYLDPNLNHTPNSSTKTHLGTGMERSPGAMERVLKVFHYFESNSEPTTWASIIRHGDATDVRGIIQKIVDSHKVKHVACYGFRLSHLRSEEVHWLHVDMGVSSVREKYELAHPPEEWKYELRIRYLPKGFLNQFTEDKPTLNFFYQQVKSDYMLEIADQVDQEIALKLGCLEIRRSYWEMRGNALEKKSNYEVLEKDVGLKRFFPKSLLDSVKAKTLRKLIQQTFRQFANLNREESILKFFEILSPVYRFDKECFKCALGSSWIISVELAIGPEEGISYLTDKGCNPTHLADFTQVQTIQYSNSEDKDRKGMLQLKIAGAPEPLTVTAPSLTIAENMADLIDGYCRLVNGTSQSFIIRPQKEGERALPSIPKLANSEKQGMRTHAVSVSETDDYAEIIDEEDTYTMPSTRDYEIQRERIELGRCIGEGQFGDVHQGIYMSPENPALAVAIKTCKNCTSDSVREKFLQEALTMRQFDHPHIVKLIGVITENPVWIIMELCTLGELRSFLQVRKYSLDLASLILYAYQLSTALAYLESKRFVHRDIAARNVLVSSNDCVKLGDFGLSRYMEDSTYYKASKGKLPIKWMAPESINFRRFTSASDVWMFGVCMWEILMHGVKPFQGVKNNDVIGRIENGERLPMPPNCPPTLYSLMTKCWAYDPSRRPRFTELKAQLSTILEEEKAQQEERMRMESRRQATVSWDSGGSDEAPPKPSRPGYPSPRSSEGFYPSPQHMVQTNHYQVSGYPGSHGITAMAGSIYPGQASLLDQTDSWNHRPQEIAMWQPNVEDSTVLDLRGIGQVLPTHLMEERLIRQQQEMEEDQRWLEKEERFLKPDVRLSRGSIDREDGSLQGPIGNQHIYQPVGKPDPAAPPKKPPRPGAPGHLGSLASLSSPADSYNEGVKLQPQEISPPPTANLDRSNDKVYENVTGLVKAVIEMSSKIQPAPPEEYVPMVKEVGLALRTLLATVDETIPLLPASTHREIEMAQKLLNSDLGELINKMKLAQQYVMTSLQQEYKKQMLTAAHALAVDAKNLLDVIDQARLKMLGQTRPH
# Chain of Fibroblast growth factor 2 (Homo sapiens) (P09038 whole entry, looked up): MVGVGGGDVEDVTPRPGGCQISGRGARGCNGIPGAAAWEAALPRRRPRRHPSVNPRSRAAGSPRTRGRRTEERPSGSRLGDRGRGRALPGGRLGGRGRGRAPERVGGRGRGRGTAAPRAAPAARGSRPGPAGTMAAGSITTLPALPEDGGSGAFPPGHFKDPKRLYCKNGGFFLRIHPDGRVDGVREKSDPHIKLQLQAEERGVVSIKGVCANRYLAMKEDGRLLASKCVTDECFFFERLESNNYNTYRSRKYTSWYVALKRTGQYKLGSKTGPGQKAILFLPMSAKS
# Chain of Concanavalin-A (Canavalia ensiformis) (P02866 whole entry, looked up): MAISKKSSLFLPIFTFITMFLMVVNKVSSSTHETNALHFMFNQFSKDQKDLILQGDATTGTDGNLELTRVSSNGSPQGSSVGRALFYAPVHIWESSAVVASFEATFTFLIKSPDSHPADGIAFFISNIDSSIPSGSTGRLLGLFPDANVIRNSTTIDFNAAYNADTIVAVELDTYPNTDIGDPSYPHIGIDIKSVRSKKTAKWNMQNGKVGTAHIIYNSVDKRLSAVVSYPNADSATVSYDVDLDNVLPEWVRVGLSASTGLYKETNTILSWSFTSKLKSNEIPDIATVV
# Chain of Albumin (Bos taurus) (P02769 whole entry, looked up): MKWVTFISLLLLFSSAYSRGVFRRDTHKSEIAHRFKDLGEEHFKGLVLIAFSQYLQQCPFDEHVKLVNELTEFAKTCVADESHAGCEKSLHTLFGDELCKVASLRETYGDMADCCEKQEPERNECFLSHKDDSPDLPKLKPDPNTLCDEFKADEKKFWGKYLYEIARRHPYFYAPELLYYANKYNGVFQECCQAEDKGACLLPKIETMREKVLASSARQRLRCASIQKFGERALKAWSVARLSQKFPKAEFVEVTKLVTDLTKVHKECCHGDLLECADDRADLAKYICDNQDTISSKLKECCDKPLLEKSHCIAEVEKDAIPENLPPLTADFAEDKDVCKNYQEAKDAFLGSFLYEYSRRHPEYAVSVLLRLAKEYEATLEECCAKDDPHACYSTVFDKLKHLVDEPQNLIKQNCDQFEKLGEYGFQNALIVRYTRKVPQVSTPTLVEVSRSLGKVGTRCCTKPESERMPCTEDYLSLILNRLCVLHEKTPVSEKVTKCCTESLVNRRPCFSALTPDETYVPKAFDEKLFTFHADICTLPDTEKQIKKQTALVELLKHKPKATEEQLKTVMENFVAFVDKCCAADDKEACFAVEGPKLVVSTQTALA
# Chain of Follistatin (Homo sapiens) (P19883 whole entry, looked up): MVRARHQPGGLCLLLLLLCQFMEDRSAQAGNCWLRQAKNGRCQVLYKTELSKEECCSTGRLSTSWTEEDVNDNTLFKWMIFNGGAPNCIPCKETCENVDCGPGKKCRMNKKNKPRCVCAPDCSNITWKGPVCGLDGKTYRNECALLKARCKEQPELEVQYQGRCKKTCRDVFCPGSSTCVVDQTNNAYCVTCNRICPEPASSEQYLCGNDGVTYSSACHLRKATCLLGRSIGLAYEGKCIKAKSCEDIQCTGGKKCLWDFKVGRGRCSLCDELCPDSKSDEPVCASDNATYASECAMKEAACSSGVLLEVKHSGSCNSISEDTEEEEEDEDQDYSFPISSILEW
Structure (SMILES),composite z-score (Albumin (Bos taurus)),composite Z-score [1],composite z-score [2],composite z-score [3],composite z-score [4],composite z-score [5],composite z-score [6],composite z-score (Sam68 (KHDRBS1)),composite z-score [7],composite z-score [8],composite z-score [9],composite z-score [10],composite z-score [11],composite z-score [12],composite z-score [13],composite z-score [14],z-score [15],composite z-score (Lefty1),composite z-score [16],z-score [17]
COc1ccc(COC(=O)NN=C2C[C@@H](O)[C@@H](O)[C@@H]3[C@@H]4C(=O)N(Cc5ccc6c(c5)OCO6)C(=O)[C@@H]4CC[C@H]23)cc1,0.252,0.0467 (inactive),0.0534,-0.0523,-0.32,0.352,-0.257,-0.319,-0.486,-1.15,-0.0397,-0.474,-0.126,-0.261,-1.12,-1.21,0.419,-1.06,0.801,0.506 (inactive)
CCCNC(=O)OC[C@H]1O[C@H](CCON=C2c3cc(OC)ccc3O[C@H](c3cccc(OC)c3)[C@H]2O)C=C[C@@H]1Oc1ccc(OC)cc1,0.491,3.22 (inactive),0.219,0.0889,0.137,1.24,0.812,0.956,0.366,0.493,2.07,0.824,0.222,0.618,0.418,1.11,1.2,0.292,0.228,0.652 (inactive)
CO[C@@H](C1CCCCC1)[C@@H](C)[C@H](OCc1cccc(Br)c1)[C@@H](C)CO,-0.0658,-0.188 (inactive),-0.207,-0.209,-0.17,-0.111,-0.0972,-0.0221,0.908,-0.153,-0.833,-0.0434,-0.299,-0.106,0.265,0.286,-0.72,0.407,-0.181,0.158 (inactive)
COC(=O)[C@H](C)NC(=O)CCC1CC(OC(=O)NCc2cccc3ccccc23)CC2(CCCC(COC(=O)NCCC(C)C)O2)O1 (stereo not given in full),0.168,0.559 (inactive),-0.095,-0.124,0.24,1.01,0.127,0.997,0.229,-0.087,0.164,1.18,0.287,-1.15,0.295,0.803,0.95,0.36,0.268,0.652 (inactive)
COc1ccc(COC(=O)NN=C2C[C@@H](O)[C@@H](O)[C@@H]3[C@@H]4C(=O)N(C[C@@H]5CCCO5)C(=O)[C@@H]4CC[C@@H]23)cc1,0.0566,0.58 (inactive),-0.128,-0.0832,0.234,0.727,0.824,0.78,0.508,0.327,0.365,0.275,-0.2,0.953,0.0253,0.104,0.883,0.0359,0.627,0.181 (inactive)
CC(CCN1CCCc2nc(C)c(C)cc21)=NOC[C@@H](C)[C@H](OCc1ccccc1)C(C)C,-0.453,0.081 (inactive),-0.0918,-0.0878,-0.358,0.816,-0.432,-0.818,-0.621,-0.691,2.52,-0.703,-0.0748,-0.9,-0.516,-0.165,1.37,0.241,-0.606,-1.14 (inactive)
CC(C)=CCCC(C)=CCON=C1C[C@@H](O)[C@@H](O)[C@@H]2[C@@H]3C(=O)N(Cc4ccc5c(c4)OCO5)C(=O)[C@@H]3CC[C@H]12,0.0686,-0.16 (inactive),0.0568,0.428,0.389,1.17,0.206,0.945,0.957,-0.0491,0.364,0.838,-0.0613,0.855,0.779,0.613,-0.564,1.04,0.793,0.497 (inactive)
COCOc1ccc(Br)cc1C(=O)C=Cc1ccc2c(c1)OCO2,-0.0265,1.33 (inactive),-0.132,-0.169,-0.321,-0.576,-0.684,-0.562,0.525,-0.723,0.263,-0.396,-0.141,0.962,0.516,0.449,2.57,0.471,0.69,-2.08 (inactive)
O=C1C=C[C@@H](O)[C@@H]2[C@@H]3C(=O)N(c4cccc(Oc5ccccc5)c4)C(=O)[C@@H]3CC[C@@H]12,0.0329,-0.554 (inactive),-0.132,-0.176,-0.0169,-0.55,-0.239,0.184,0.417,0.19,0.959,0.548,-0.183,-0.127,0.464,-0.196,-0.774,0.478,0.228,-0.57 (inactive)
CCc1cc2c(nc1CC)CCN(CCC(C)=NO[C@@H]1O[C@H](COC(C)=O)[C@@H](OC(C)=O)[C@H](OC(C)=O)[C@H]1OC(C)=O)C2,0.314,-0.0798 (inactive),0.105,-0.0527,0.0275,1.34,0.388,1.32,0.922,0.571,0.0815,0.286,0.0487,0.816,1.03,0.559,-0.766,1.42,0.167,1.03 (inactive)
COc1ccc(O[C@H]2C=C[C@@H](c3ccccc3)O[C@@H]2CO)cc1,-0.311,-0.0521 (inactive),0.0762,-0.104,0.131,-0.209,0.0797,-0.713,0.495,0.304,-0.457,-0.145,-0.363,-0.0957,0.36,0.363,0.319,0.479,-0.126,-0.162 (inactive)
CC(CCN1CCc2nc(-c3ccccc3)c(-c3ccccc3)cc2C1)=NO[C@H](C)c1cn([C@H](CO)Cc2ccccc2)nn1,0.901,-0.248 (inactive),-0.155,-0.161,0.367,0.585,0.0245,-0.29,0.26,0.158,0.955,0.137,0.0132,0.689,0.677,0.882,2.22,0.313,0.158,-0.595 (inactive)
